From PubChem BioAssay (Tox21)
Results filed as inconclusive are left out. The source made the active and inactive calls. Calls come from the whole dose curve; as a rule, active = well fitted cell-killing curve with a large enough effect in the repeat runs; inconclusive = weak or mixed curves, or effect the other way; inactive = no such curve, though single readings can be large or run the other way.

Assay: qHTS assay for identifying genotoxic compounds that show differential cytotoxicity against isogenic chicken DT40 cell lines with known DNA damage response pathways - Rev3 mutant cell line (AID 743014); note: nearly all actives have a fitted effect of over 55% in size
Settings: chicken DT40 Rev3-/- viability, CellTiter-Glo, 40 h; series mostly up to 68.4 µM; activity, negative = cytotoxicity: at the top concentration
Source text: National Center for Advancing Translational Sciences [NCATS]
NIH Chemical Genomics Center [NCGC]
U.S. Environmental Protection Agency [EPA]
National Institutes of Environmental Health Sciences [NIEHS]
National Toxicology Program [NTP]
U.S. Food and Drug Administration [FDA]
DNA repair pathways play a critical role in cellular homeostasis by repairing DNA damage induced by endogenous processes and xenobiotics. Isogenic chicken DT40 cell lines deficient in different DNA repair pathways can be used to identify genotoxic compounds and aid in characterizing the nature of the DNA damage induced. Two DNA repair-deficient cell lines with disrupted genes, Rad54/Ku70 or Rev3, were used to screen the Tox21 10K compound library. Possible genotoxicity was based on the presence of a significant increase in cytotoxicity in one or more of the DNA repair-deficient cell lines compared to that observed in the parental DNA repair-proficient cell line. CellTiter Glo viability assay (Promega, Madison, WI) was used to measure cell viability in these cells after compound treatment. This assay includes the data from the Rev3 mutant cell line.
Tox21 Assay Protocol Summary:
300 DT40 mutant cells in 5 uL/well were dispensed into white, solid-bottom 1536-well plates using a Multidrop Combi (ThermoFisher Scientific, Waltham, MA) dispenser. After the assay plates were incubated at 37 C/5% CO2 for approximately 0.5 hour, 23 nL of compounds dissolved in DMSO, positive controls or DMSO only was transferred into the assay plate by a pintool work station (Kalypsys, San Diego, CA). The assay plates were incubated at 37 C/5% CO2 for 40 hours. After 5 uL per well of CellTiter-Glo reagent was added into each well of the assay plates, the plates were incubated for 30 min at room temperature and the luminescence intensity of the plates was measured using a ViewLux (PerkinElmer, Shelton, CT) plate reader.
% is set by controls: 0 for no effect and ±100 for the full control effect; potency is the fitted concentration of half-maximal effect.

Row | SMILES | activity, negative = cytotoxicity | Potency
1 | COC(=O)CCCC(=O)O | -24.7% (inactive) | 
2 | C#CC(C)(O)CC(C)C (stereo not given) | -10.6% (inactive) | 
3 | CC(C)(O)c1ccccc1 | 4.26% (inactive) | 
4 | CCCCN(CCO)CCO | -2.85% (inactive) | 
5 | CCCCCCOC(=O)c1ccccc1O |  | 27.3 µM (active)
6 | CC(O)CN(CCCN(C)C)CCCN(C)C (stereo not given) | -19% (inactive) | 
7 | CC(C)(O)Cc1ccccc1 | -3.33% (inactive) | 
8 | CC(=O)c1ccc(C)cc1 | 1.85% (inactive) | 
9 | COCc1ccc(COC)cc1 | -1.62% (inactive) | 
10 | CC(C)c1cccc(C(C)C)c1N | -20.4% (inactive) | 
11 | COc1cc(C)cc(O)c1 | 0.0773% (inactive) | 
12 | C1CCCCCCCCCCC1 | -1.75% [at 31.4 µM] (inactive) | 
13 | N#CC1(O)CCCCC1 | 0.0307% [at 95 µM] (inactive) | 
14 | OCC(CO)(CO)COCC(CO)(CO)CO | -2.19% (inactive) | 
15 | CCCCCCCCCCCl | 0.954% [at 95 µM] (inactive) | 
16 | CC(C)c1cccc(O)c1 | -20.2% [at 95 µM] (inactive) | 
17 | CC12CCC(CC1=O)C2(C)C (stereo not given) | 13.9% (inactive) | 
18 | CCCc1ccccc1O | 6.27% (inactive) | 
19 | COc1cc(O)cc(O)c1 | 4.07% (inactive) | 
20 | CC1(C)SC(C)(C)SC(C)(C)S1 | -27.1% (inactive) | 

Row | SMILES | activity, negative = cytotoxicity | Potency
21 | CC(C)[C@H](N)C(=O)OCCOCn1cnc2c(=O)[nH]c(N)nc21 |  | 23.7 µM (active)
22 | C1C2OC2C2C1C1CC2C2OC12 (stereo not given) | 0.561% [at 95 µM] (inactive) | 
23 | O=C(O)c1ccccc1S | 0.185% (inactive) | 
24 | CC(C)CCCCCCN | -17.1% (inactive) | 
25 | NC(=O)Nc1nc2ccccc2[nH]1 | 3.06% (inactive) | 
26 | N[C@@H](CS)C(=O)O | 6.44% [at 95 µM] (inactive) | 
27 | CC(C=O)Cc1ccc(C(C)C)cc1 (stereo not given) | -11.6% (inactive) | 
28 | C=CCOCC(O)CS(=O)(=O)O (stereo not given) | 0.178% [at 95 µM] (inactive) | 
29 | FC(F)(F)C(F)(F)C(F)(F)C(F)(F)C(F)(F)C(F)(F)C(F)(F)C(F)(F)C(F)(F)C(F)(F)F | -1.46% [at 8.53 µM] (inactive) | 
30 | COc1cccc(Br)c1 | 11.5% (inactive) | 
31 | CC(=O)CCc1ccc(O)cc1 | -7.63% (inactive) | 
32 | OCCN1C[C@H](O)[C@@H](O)[C@H](O)[C@H]1CO | 14.2% (inactive) | 
33 | COc1cccc(OC)c1 | 0.0155% (inactive) | 
34 | CCC(C(=O)NC(N)=O)c1ccccc1 (stereo not given) | -19.8% (inactive) | 
35 | COC(=O)C1=C(C)NC(C)=C(C(=O)OCC(C)=O)C1c1ccccc1[N+](=O)[O-] (stereo not given) |  | 11.9 µM (active)
36 | CCCCCCC(CCCCCCCCCCC(=O)OCC(COC(C)=O)OC(C)=O)OC(C)=O (stereo not given) | -19.4% (inactive) | 
37 | Nc1cc(N)cc(C(=O)O)c1 | -16.5% (inactive) | 
38 | C=C(C)C(=O)NCCC[N+](C)(C)C | 1.59% (inactive) | 
39 | CCc1cc(S(=O)(=O)O)c2cc(C(C)C)cccc1-2 | -1.18% (inactive) | 
40 | CN1[C@@H]2CC[C@H]1CC(NC(=O)n1c(=O)[nH]c3ccccc31)C2 (stereo not given in full) | 0.598% (inactive) | 
